In publication PMC4336329 (PLoS ONE, 2015):
Screen size: about 310,000 compounds; about 14,000 (4.5%) showed an effect of 50% or more. Effects have a minus sign here. What follows is part of a selection rich in strong results, with near analogues and random picks from the rest.

Target: human ether-à-go-go-related gene (hERG) potassium channel (human, UniProt Q12809)
Assay: primary screen, population patch clamp on CHO cells stably expressing hERG; higher = less effect of the substance
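Further: peak tail current of the secondary pulse compared with the same well before compound.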

human ether-à-go-go-related gene (hERG) potassium channel, sequence (Q12809 whole entry, looked up): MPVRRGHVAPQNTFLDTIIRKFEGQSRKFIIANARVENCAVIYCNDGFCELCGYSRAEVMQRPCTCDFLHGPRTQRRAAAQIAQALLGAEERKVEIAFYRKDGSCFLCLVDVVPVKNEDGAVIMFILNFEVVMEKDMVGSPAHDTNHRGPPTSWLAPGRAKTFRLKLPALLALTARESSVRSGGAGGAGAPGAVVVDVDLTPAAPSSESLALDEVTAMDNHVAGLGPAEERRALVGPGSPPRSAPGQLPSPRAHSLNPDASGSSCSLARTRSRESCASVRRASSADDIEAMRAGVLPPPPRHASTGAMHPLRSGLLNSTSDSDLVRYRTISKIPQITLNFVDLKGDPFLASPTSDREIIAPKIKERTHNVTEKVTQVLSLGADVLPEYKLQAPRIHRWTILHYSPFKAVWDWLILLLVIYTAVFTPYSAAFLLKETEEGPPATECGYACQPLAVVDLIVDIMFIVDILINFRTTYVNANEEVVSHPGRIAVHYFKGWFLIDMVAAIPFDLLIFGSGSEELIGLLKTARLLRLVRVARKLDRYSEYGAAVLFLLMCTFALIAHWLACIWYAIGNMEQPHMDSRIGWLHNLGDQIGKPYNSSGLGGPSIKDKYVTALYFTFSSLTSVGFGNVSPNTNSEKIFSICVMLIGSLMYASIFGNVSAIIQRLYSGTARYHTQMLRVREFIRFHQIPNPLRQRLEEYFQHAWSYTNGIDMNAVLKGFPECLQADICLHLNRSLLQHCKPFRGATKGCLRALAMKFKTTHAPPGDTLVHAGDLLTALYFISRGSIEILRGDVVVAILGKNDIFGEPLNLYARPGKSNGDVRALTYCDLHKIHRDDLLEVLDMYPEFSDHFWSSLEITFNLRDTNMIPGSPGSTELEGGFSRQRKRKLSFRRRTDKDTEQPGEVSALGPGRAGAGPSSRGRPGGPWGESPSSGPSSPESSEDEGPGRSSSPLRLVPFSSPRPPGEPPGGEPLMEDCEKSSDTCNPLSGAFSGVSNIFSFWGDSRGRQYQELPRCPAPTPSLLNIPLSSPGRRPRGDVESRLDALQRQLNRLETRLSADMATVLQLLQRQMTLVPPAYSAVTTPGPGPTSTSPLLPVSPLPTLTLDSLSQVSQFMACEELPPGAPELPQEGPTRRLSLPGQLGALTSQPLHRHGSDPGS

Row | SMILES | hERG current change (%, negative = inhibition) at 10uM
1 | COc1cc(OC)cc(-c2nnc(SCC(=O)N3CCOCC3)o2)c1 | 9.82%
2 | COc1ccccc1CNC(=O)c1cccc(S(=O)(=O)N(C)c2ccccc2)c1 | -23.5%
3 | CC(=O)c1ccc(NC(=O)CO/N=C(\C)c2cccs2)cc1 | -8.22%
4 | CN(C)S(=O)(=O)c1cccc(NC(=O)Cn2cnc3ccccc3c2=O)c1 | 8.28%
5 | CCn1nc(C)c(CN2CCC(C(=O)Nc3cccc(-c4cccc(Cl)c4)c3)CC2)c1C | -65%
6 | COc1ccc(C(=O)NC(=S)SCC(=O)O)cc1 | 21.8%
7 | Cn1c(C(C#N)/C(=N\S(=O)(=O)c2cccs2)c2ccccc2)nc2ccccc21 (stereo not shown) | 2.46%
8 | COc1ccc(OC)c(Nc2nc(C)nc3c2oc2ccccc23)c1 | 5.02%
9 | O=C(N/N=C\c1cc(Br)c(Br)o1)c1cncc(Br)c1 | 7.62%
10 | CCN(C(=O)COC(=O)c1cc(-c2ccccc2)nn1-c1ccccc1)C1CCS(=O)(=O)C1 (stereo not shown) | -12.8%
11 | COc1ccc(OC)c(/C=C/C(=O)N(C)CC(=O)Nc2ccc(N3CCOCC3)cc2)c1 | -8.78%
12 | O=C(Nc1ccc2c(c1)CCC2)c1cccc(S(=O)(=O)N2CCN(c3ccc(F)cc3)CC2)c1 | -3.29%
13 | Cc1ccc(NC(=O)CSc2nc3ccccc3c(=O)n2CCCN2CCCCC2)cc1C | -71.9%
14 | Fc1ccc(CN2CCC(Cc3ccccc3)CC2)cc1F | 2.03%
15 | CCN(CC(=O)Nc1ccc(OC)cc1)CC(=O)Nc1ccc(Cl)cc1F | -6.34%
16 | C[C@H]1CN=C(Nc2ccccc2)N1CCC1CCCCC1 | -46.8%
17 | COc1cccc(NC(=O)CSc2nnc3c(n2)[nH]c2ccc(C)cc23)c1 | 8.36%
18 | CCn1c(NCc2cccc(OC)c2OC)nc2ccccc21 | -21%
19 | CCOc1ccc(CN2CCN(C3CCC3)CC2CCO)cc1 (stereo not shown) | -19.2%
20 | Cc1ccc2oc(=O)cc(CN3CCN(C/C=C/c4ccccc4)CC3)c2c1 | -76.9%
21 | O=C(c1ccc(=O)n(Cc2ccccc2)n1)N1CCN(C/C=C/c2ccccc2)CC1 | -51.9%
22 | O=C(/C=C/c1ccc(Cl)cc1Cl)N1CCc2ccccc21 | -1.39%

Row | SMILES | hERG current change (%, negative = inhibition) at 10uM
23 | O=C1C=C(c2cccc(CO)c2)C[C@@H](c2ccc(F)cc2)C1 | -45.3%
24 | CCN(CC)c1nc(N2CCN(C)CC2)nc2ccccc12.Cl | -44.3%
25 | CC1CCCC(NC(=S)Nc2cccc(S(=O)(=O)N(C)C)c2)C1C (stereo not shown) | 13.7%
26 | CCN(CC(=O)Nc1ccc(NC(C)=O)cc1)C(=O)CCCSc1nc2ccccc2[nH]1 | -0.716%
27 | COc1cc2c(cc1NC(=O)CSc1nnc(COc3ccc(Cl)cc3)n1C)oc1ccccc12 | 6.05%
28 | COc1cc(S(=O)(=O)N(Cc2ccc(C)cc2)Cc2ccco2)ccc1-n1cnnn1 | 2.53%
29 | CC(C)C(=O)NCCc1nc2ccccc2n1CCCOc1ccc(Cl)cc1 | -41.7%
30 | C/C=C/c1ccc(OCC(O)CN(C)Cc2ccc(SC)cc2)c(OC)c1.O=C(O)C(=O)O (stereo not shown) | -71.2%
31 | CCOc1ccc(Br)cc1CNCCN1CCOCC1 | 1.31%
32 | CCN=C(NCC)SC1CC(=O)N(c2ccc(OC)cc2)C1=O (stereo not shown) | 0.718%
33 | O=C(OCC(=O)N1CCCC1=O)c1nc(Cl)ccc1Cl | 5.78%
34 | Cl.N=c1sccn1CC(=O)NCCc1ccc(Cl)cc1 | -26.3%
35 | Cc1ccc(OCC(=O)N/N=C\c2cccn2C)c([N+](=O)[O-])c1 | -8.65%
36 | Cc1cc(S(=O)(=O)NCC(C)C)ccc1OCC(=O)NCC1CCCO1 (stereo not shown) | 8.03%
37 | CCN(Cc1ccncc1)C(=O)c1ccco1 | -73.5%
38 | CCn1c(SCC(=O)N2CCCCCC2)nc2ccccc2c1=O | -10.4%
39 | CCCn1c(=N)c(C(=O)NC2CCCC2)cc2c(=O)n3cccc(C)c3nc21 | -77.4%
40 | Cc1ccc2nc(N(CCN(C)C)C(=O)C3=COCCO3)sc2c1.Cl | -44.1%
41 | CCc1nc2ccc(C(=O)N3CCN(c4ccc([N+](=O)[O-])cc4)CC3)cc2nc1CC | -72.1%
42 | CN1CCN(CCCNC(=O)Nc2ccc([N+](=O)[O-])cc2)CC1 | -7.46%
43 | COc1ccc(S(=O)(=O)NCCSCc2ccccc2C)cc1Br | -1.29%
44 | Cl.O=C(c1ccco1)N(CCCN1CCOCC1)c1nc(-c2ccc(F)cc2)cs1 | -29.4%

Row | SMILES | hERG current change (%, negative = inhibition) at 10uM
45 | CSc1ncc(CN2CCN(C3CCCC3)C(CCO)C2)cn1 (stereo not shown) | -0.478%
46 | CN(C)C(=S)SCC(=O)Nc1cccc(C(F)(F)F)c1 | -54.6%
47 | CCN(CC)CCNc1nc(SC)nc2sc3c(c12)CCN(C)C3 | -6.12%
48 | CN(/N=C/Cc1nnnn1-c1ccc(Cl)cc1)c1ccccc1 | -7.54%
49 | Cc1ccc(Cn2nnnc2CN2CCC(n3nnc4cc(C(F)(F)F)ccc43)CC2)cc1 | 2.84%
50 | O=C(O)c1ccc(SCc2cnc(Cl)s2)cc1 | -70%
51 | O=C(O)CCC(=O)N1CCC(n2nnc3cc(C(F)(F)F)ccc32)CC1 | 10.5%
52 | CC12CCC(=O)N1C(C(=O)OCC(=O)Nc1cc(S(=O)(=O)N3CCCCC3)ccc1Cl)CS2 (stereo not shown) | -48.2%
53 | Cc1cc(Cl)ccc1OCC(O)CN1C(C)CCCC1C.Cl (stereo not shown) | -73.2%
54 | CC(C)Cn1c(=O)c2c(nc3n2CCCN3CCc2ccccc2)n(C)c1=O | -76%
55 | Cn1cnnc1Sc1cc(N2CCNCC2)ccc1[N+](=O)[O-] | 7.66%
56 | CCOc1cccc2sc(N3CCN(C(=O)c4ccc5ncsc5c4)CC3)nc12 | 2.18%
57 | O=C1C2CCCCN2C(=O)N1CCN1CCN(c2ccc([N+](=O)[O-])cc2)CC1 (stereo not shown) | -71.5%
58 | CCN(CC(=O)Nc1ccc(OC)cc1)CC(=O)Nc1ccc(Br)cc1F | -67.4%
59 | COCCn1c(SC(C)C(=O)Nc2ccc(Cl)cn2)nnc1-c1ccncc1 (stereo not shown) | 4.13%
60 | CN(C)c1ccc(S(=O)(=O)N2CCCCC2)cc1NC(=O)CCNC(=O)c1ccc(Cl)cc1 | -27.4%
61 | O=C(C[n+]1ccc(C(=O)NCc2ccccc2)cc1)c1ccc(Cl)cc1.[Br-] | -71.3%
62 | COc1ccc(-n2cc(CNC3CCOCC3)c(-c3cccc(F)c3)n2)cc1 | -48.2%
63 | CCC(=O)Nc1cc2nn(-c3ccc(OC)cc3)nc2cc1C | 0.0727%
64 | C=CCn1c(SCC(=O)Nc2cc(C)nn2-c2ccccc2)nnc1C1CCCCC1 | -14.1%
65 | CC1Cc2nc(SCC(=O)N3CCN(c4ccccc4)CC3)n(CCc3ccccc3)c(=O)c2S1 (stereo not shown) | -47.1%
66 | O=C(NCC1CCCO1)C1CCN(C2CCN(C3CCCCCC3)CC2)CC1 (stereo not shown) | 28.4%

Row | SMILES | hERG current change (%, negative = inhibition) at 10uM
67 | COC(=O)c1cc(CNC(=O)c2ccccc2Cl)ccc1OC | 0.487%
68 | O=C(Nc1ccccc1Br)C(=O)N1CCCC1 | 3.44%
69 | CC(=O)NCCn1c(SCC(=O)NCc2ccco2)nc2ccccc2c1=O | -23.9%
70 | CC1(c2ccccc2)NC(=O)N(CC(=O)NC(=O)NC2CCCC2)C1=O (stereo not shown) | 0.115%
71 | O=C(NCc1cccc(Cl)c1)C1=CC=CN2CCS(=O)(=O)N=C12 | -5.54%
72 | O=C(/C=C/c1ccc(S(=O)(=O)N2CCOCC2)cc1)N1CCN(c2ccc(F)cc2)CC1 | -25.6%
73 | Cc1cccc(N2CCN(C(=O)c3ccc(Cl)c(S(=O)(=O)NCc4ccco4)c3)CC2)c1C | 4.75%
74 | CCCOc1ccc(NC(=O)CC2C(=O)N(CC)C(=S)N2CCNC(C)=O)cc1 (stereo not shown) | -11.5%
75 | CC(Oc1cccc(Cl)c1)C(=O)Nc1ccncc1 (stereo not shown) | 3.81%
76 | CCOc1cc(C(=O)NCc2ccc(F)cc2)ccc1OCC(=O)N1CCCCC1 | -37.5%
77 | O=C(CC1NCCc2ccccc21)Nc1ccc(Oc2ccccc2)cc1 (stereo not shown) | -15%
78 | Cc1ccc(S(=O)(=O)N2c3ccccc3NC(=O)CC2C)cc1 (stereo not shown) | 10.5%
79 | CCCCCOc1ccc2oc(=O)c3c(c2c1)CCCN3C(=O)CN1CCCC(C(=O)OCC)C1 (stereo not shown) | -0.3%
80 | O=C(CSc1nnnn1-c1cccnc1)NCc1cccs1 | 9.62%
81 | CCOCCCn1c(SCC(=O)NCc2ccc3c(c2)OCO3)nc2ccccc2c1=O | -59%
82 | O=C(Nc1cccc(S(=O)(=O)Nc2ccccc2Cl)c1)c1ccc(Cl)nc1 | -8.9%
83 | CCCCS(=O)(=O)N1CCC(C(=O)Oc2ccccc2OC)CC1 | -9.14%
84 | COCCNCCCOc1ccc(C(C)(C)c2ccccc2)cc1.O=C(O)C(=O)O | -29.3%
85 | CC(C)CCNC(=S)Nc1ccc2nc3n(c(=O)c2c1)CCCCC3 | -46.2%
